Results from PubChem BioAssay AID1159580 (chemical genetic matrix, 2015).
Where “and” joins values, the source holds several entries; their conditions need not be identical. Identical values can stand only once. Screen size: about 5,500 compounds; about 2,000 (36%) were called active. Another 18% or so got no clear call; they are omitted. No stated cut-off is given here; in the data, active means normalized growth mostly below about 0.91 (no sharp cut-off); inconclusive means no clear call, values can overlap the other calls; inactive means mostly above about 0.92. The list shows a part of the results.

Test: chemical genetic growth profiling, strain panel (AID 1159580);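 further: tested at 20 µM; growth read once vehicle control cultures reached saturation at 30 °C; 1 = growth at the plate median or of vehicle wells; lower values mean less growth of the strain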
Conditions: S. cerevisiae deletion strains, growth OD

Measured: normalized growth

CC(=O)O[C@H]1CC[C@@]2(C)C(C[C@@H](OC(C)=O)[C@]3(C)C2CC[C@@]2(C)[C@H](c4ccoc4)OC(=O)[C@H]4O[C@]423)C1(C)C (some centres not stated)
inactive: locus YAL013W, strain DEP1, active compounds read low 0.993 | locus YAL021C, strain ccr4, active compounds read low 1.01 | locus YAL026C, strain drs2, active compounds read low 1 | locus YAL030W, strain snc1, active compounds read low 0.99 | locus YBL061C, strain skt5, active compounds read low 0.996 | locus YBR009C, strain hhf1, active compounds read low 0.987 | locus YBR021W, strain FUR4, active compounds read low 0.999 | locus YBR023C, strain chs3, active compounds read low 0.997 | locus YBR171W, strain sec66, active compounds read low 1 | locus YBR229C, strain ROT2, active compounds read low 1 | locus YBR231C, strain swc5, active compounds read low 1.01 | locus YBR279W, strain paf1, active compounds read low 1 | locus YCL011C, strain gbp2, active compounds read low 0.993 | locus YCL016C, strain dcc1, active compounds read low 1 | locus YCL029C, strain bik1, active compounds read low 1.01 | locus YCL061C, strain MRC1, active compounds read low 1 | locus YCL069W, strain vba3, active compounds read low 0.998 | locus YCR088W, strain abp1, active compounds read low 0.995 | locus YDL005C, strain med2, active compounds read low 0.996 | locus YDL035C, strain GPR1, active compounds read low 0.998 | locus YDL040C, strain nat1, active compounds read low 0.988 | locus YDL074C, strain BRE1, active compounds read low 1.04 | locus YDL101C, strain DUN1, active compounds read low 1.03 | locus YDL185W, strain tfp1, active compounds read low 1.01 | locus YDL192W, strain arf1, active compounds read low 0.992 | locus YDR001C, strain nth1, active compounds read low 0.99 | locus YDR069C, strain doa4, active compounds read low 0.991 | locus YDR101C, strain arx1, active compounds read low 1.01 | locus YDR137W, strain rgp1, active compounds read low 1.08 | locus YDR159W, strain sac3, active compounds read low 0.983 | locus YDR162C, strain NBP2, active compounds read low 1.02 | locus YDR195W, strain ref2 0.93 | locus YDR297W, strain sur2, active compounds read low 0.999 | locus YDR318W, strain mcm21, active compounds read low 1.01 | locus YDR334W, strain swr1, active compounds read low 0.985 | locus YDR335W, strain msn5, active compounds read low 0.999 | locus YDR388W, active compounds read low 1.01 | locus YDR392W, strain spt3, active compounds read low 0.914 | locus YDR502C, strain sam2, active compounds read low 1.03 | locus YEL003W, strain gim4, active compounds read low 0.991 | locus YEL037C, strain rad23, active compounds read low 0.988 | locus YEL061C, strain CIN8 (second series), active compounds read low 0.987 | locus YEL061C, strain CIN8, active compounds read low 1.01 | locus YER015W, strain faa2, active compounds read low 0.998 | locus YER016W, strain bim1, active compounds read low 0.999 | locus YER110C, active compounds read low 1.02 | locus YER111C, strain swi4, active compounds read low 0.983 | locus YER155C, strain BEM2 (second series), active compounds read low 0.988 | locus YER155C, strain BEM2, active compounds read low 1 | locus YER167W, strain BCK2, active compounds read low 0.993 | locus YFR010W, strain ubp6, active compounds read low 0.992 | locus YGL078C, strain dbp3, active compounds read low 1.02 | locus YGL086W, strain mad1, active compounds read low 1.01 | locus YGL167C, strain pmr1, active compounds read low 0.994 | locus YGL173C, strain kem1, active compounds read low 1 | locus YGL227W, strain vid30, active compounds read low 1 | locus YGL240W, strain doc1, active compounds read low 0.978 | locus YGL248W, strain PDE1, active compounds read low 1.02 | locus YGL253W, strain hxk2, active compounds read low 1 | locus YGR078C, strain PAC10, active compounds read low 1.02 | locus YGR135W, strain pre9, active compounds read low 1.06 | locus YGR229C, strain SMI1, active compounds read low 0.959 | locus YGR252W, strain gcn5, active compounds read low 1.1 | locus YHR013C, strain ard1, active compounds read low 0.981 | locus YHR027C, strain rpn1, active compounds read low 0.998 | locus YHR030C, strain SLT2, active compounds read low 1.05 | locus YHR079C, strain IRE1 (second series), active compounds read low 1.02 | locus YHR079C, strain IRE1, active compounds read low 1.04 | locus YHR094C, strain hxt1, active compounds read low 1.01 | locus YHR129C, strain ARP1, active compounds read low 1.01 | locus YHR142W, strain chs7, active compounds read low 1.03 | locus YHR200W, strain rpn10, active compounds read low 1.04 | locus YIL066C, strain RNR3, active compounds read low 0.999 | locus YIL073C, strain SPO22, active compounds read low 1.04 | locus YIL125W, strain kgd1, active compounds read low 1.01 | locus YIR030C, strain dcg1, active compounds read low 1 | locus YJL092W, strain hpr5, active compounds read low 0.998 | locus YJL095W, strain BCK1 (second series), active compounds read low 1 | locus YJL095W, strain BCK1, active compounds read low 1.07 and 1.04 | locus YJL115W, strain asf1, active compounds read low 0.997 | locus YJL129C, strain trk1, active compounds read low 0.987 | locus YJL134W, strain LCB3, active compounds read low 1.01 | locus YJL154C, strain vps35, active compounds read low 1 | locus YJL164C, strain tpk1, active compounds read low 0.995 | locus YJL166W, strain qcr8, active compounds read low 1 | locus YJL168C, strain set2, active compounds read low 1.01 | locus YJL187C, strain SWE1 (second series), active compounds read low 1.04
